We go through 17 compounds from PubChem BioAssay (NCATS).

Inconclusive results are not listed. Where a call stands in place of a potency, no number is given. The source made the active and inactive calls. The call rests on the fitted dose curve; in most records, active means well fitted inhibition curve with a large enough effect; inconclusive means small, poorly fitted or top-dose-only effect; inactive means flat fitted curve, though single readings scatter.

Chain of Calcium and integrin-binding protein 1 (Homo sapiens) (Q99828 whole entry, looked up): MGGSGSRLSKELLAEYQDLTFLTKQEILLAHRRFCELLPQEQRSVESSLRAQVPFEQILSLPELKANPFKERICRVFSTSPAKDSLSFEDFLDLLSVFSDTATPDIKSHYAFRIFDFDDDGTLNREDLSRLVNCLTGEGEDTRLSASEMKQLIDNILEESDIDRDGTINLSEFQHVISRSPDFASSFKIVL

This assay has as its target Calcium and integrin-binding protein 1 (Homo sapiens) (UniProt Q99828). Kind of assay: Primary qHTS for Identification of Calcium Integrin Binding Protein 1 (CIB1) Competitor (AID 1508620).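 Further: GST tagged CIB1 binding a fluorescein labelled alphaIIb integrin peptide tracer; top concentration of the series differs between compounds.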 The settings on record: CIB1-GST / FITC-alphaIIb peptide fluorescence polarization; series mostly up to 114 µM. Put shortly: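 Fluorescence polarization competition: CIB1-GST (1 uM final) preincubated with compound 15 min at room temperature, then FITC-labeled alphaIIb peptide (100 nM final) added for another 15 min. Polarization read at Ex 480/Em 540.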
With `O=C(CNC(=O)c1cccc2ccccc12)OC(C(=O)Nc1cc(C(F)(F)F)ccc1Cl)c1ccccc1` (configuration not stated), the Potency result was “inactive”.
`O=C(Nc1ccc(-c2nc3ccccc3[nH]2)cc1)Nc1ccc2c(c1)OCCO2`: the Potency entry was “inactive”.
Regarding `COc1c(Cl)cccc1NC(=O)c1c(NC(=O)Cc2ccccc2)sc2c1CCCC2`, the Potency result is “inactive”.
The value for `O=S(=O)(Nc1ccc(C2CCNCC2)cc1)c1ccc(NCc2cccc(Cl)c2O)cc1` was “inactive”; that for `O=C(O)c1ccc2c(c1)C(=O)N([C@]1(C(=O)O)C[C@H]1c1ccccc1)C2=O` was “inactive”; that for `COC(=O)c1ccccc1NC(=O)c1ccccc1OC(F)F` was “inactive”.
Regarding `Cc1cc(C)nc(NC(=S)N2CCN(c3ccc4ccccc4c3)CC2)c1`, the Potency entry was “inactive”.
Turning to `CC(C)(C)OC(=O)N1CCN(c2ccc(NCc3ccc(-c4ccc(C#N)cc4)o3)cn2)CC1`, the Potency entry was “inactive”.
Consider `CCOc1ccccc1-c1nnc2n1N=C(c1cccc(OC)c1)CS2`, for which the Potency result was “inactive”.
The value for `CCOc1ccc(C(=O)Oc2ccc(-c3nc4ccccc4[nH]3)cc2)cc1` was “inactive”.
Next, `COC(=O)c1ccc(Cn2ncc3c4sc(C)cc4n(C)c3c2=O)cc1`: “inactive”.
With `Cc1sc(C)c2c1C(=O)NS2(=O)=O`, the Potency result was “inactive”.
Next, `c1ccc(CNCc2nnc(-c3cc4ccccc4[nH]3)s2)cc1`: “inactive”; `c1ccc(CN(Cc2ccccc2)Cc2nnc(-c3cc4ccccc4[nH]3)o2)cc1`: “inactive”; `Cc1cc2c(s1)c1cnn(Cc3c(F)cccc3Cl)c(=O)c1n2C`: “inactive”.
Next, `Cc1cnc(-c2ccccc2CO)nc1NCc1ccc(-c2cccnc2)cc1`: “inactive”.
Consider `Cc1scc2c1C(=O)NS2(=O)=O`, for which the Potency entry was “inactive”.
